In PubChem BioAssay (NCATS):
Values joined by “and” are separate entries in the source; they are usually repeats but may differ in a detail not shown here. Equal values may be shown once. Results filed as inconclusive are left out. Values without a mark were called inactive. Active and inactive are the calls of the source. The call rests on the fitted dose curve; in most records, active means well fitted inhibition curve with a large enough effect; inconclusive means small, poorly fitted or top-dose-only effect; inactive means no such curve, though single readings can be large or run the other way.

Assay: qHTS for Inhibitors of the Aldehyde Dehydrogenase Family (ALDH1A2, ALDH1A3, ALDH2, ALDH3A1) (AID 2061307); further: nearly all actives have a fitted effect of over 50% in size; on Potency: test system not described further here
Conditions: ALDH inhibition qHTS; series mostly up to 50.3 µM; activity change, negative = inhibition: at the top concentration
On the % scale 0 is the no-effect control and ±100 the full control effect; potency means the concentration at half of the fitted maximal effect.

Row | SMILES | Potency | activity change, negative = inhibition
1 | COc1ccc([N+](=O)[O-])c(S(=O)(=O)c2ccc(C)cc2)n1 | 2.25 µM (active) | –
2 | CCN1C(=O)c2ccccc2S(=O)c2ccc(C(=O)NCc3cccc(C(F)(F)F)c3)cc21 (stereo not given) | – | -8.59%
3 | O=C(Cc1ccc(-c2csc(Nc3ccc(F)cc3)n2)s1)N1CCOCC1 | 7.12 µM (active) | –
4 | Cc1ccc(-n2ncc3c(Nc4cccc(C(=O)O)c4)ncnc32)cc1 | – | 0%
5 | COc1ccccc1C(=O)Nc1nnc(SCc2cc(=O)c3ccccc3[nH]2)s1 | 3.98 µM (active) | –
6 | O=c1cc(N2CCNCC2)nc2sc(-c3cccc(-c4ccsc4)c3)nn12 | 6.31 µM (active) | –
7 | Clc1ccc(Cn2cnc3ccccc32)cc1 | 14.1 µM (active) | –
8 | O=C([C@H](NS(=O)(=O)c1ccc2[nH]c(=O)ccc2c1)c1ccc(F)cc1)N(Cc1ccco1)Cc1cccs1 | 25.2 µM (active) | –
9 | Cc1ccc(N2CCN(C(=S)c3ccc(-c4ccccc4[N+](=O)[O-])o3)CC2)cc1 | 3.57 µM (active) | –
10 | CC(C)(C)c1ccccc1-n1c(CN2CCN(C(=O)c3ccco3)CC2)nc2ccccc2c1=O | – | 0%
11 | Cc1ccc(NC(=O)c2cc(-c3cccs3)on2)cc1C | – | -52.3% [at 34.4 µM]
12 | CC(=O)c1cc2c(cc1NC(=O)c1cnn(-c3ccc(F)cc3F)c1)OCO2 | – | -13.3% [at 34.4 µM]
13 | Cc1csc2c1c(=O)n(O)c(=O)n2Cc1ccccc1 | – | -27.1%
14 | O=C(N/N=C/c1ccc(Br)o1)c1cccc(F)c1 | 6.31 µM (active) | –
15 | COC(=O)c1ccc(CN2CCC(N(CCc3ccccc3)Cc3ccccc3)CC2)cc1 | – | -10.1%
16 | CN1c2cc(C(=O)Nc3ccc(N4CCOCC4)cc3)ccc2C(=O)N2CCCCC21 (stereo not given) | – | 1.23% [at 34.4 µM]
17 | CCOc1ccc2[nH]c(=O)c(CN(Cc3nnnn3Cc3ccco3)C3CCCCC3)cc2c1 | 0.896 µM (active) | –
18 | O=[N+]([O-])c1ccc(NC(=S)N=Nc2c(O)[nH]c3ccccc23)cc1 | 7.12 µM (active) | –
19 | O=C(Nc1ccnc(Cc2ccccc2)c1)c1ccc(-c2cccc([N+](=O)[O-])c2)o1 | 2.01 µM (active) | –
20 | Cc1csc(-c2cc(-c3c(Cc4ccc(S(N)(=O)=O)c(F)c4)c(CC4CC4)nn3-c3nc(C(=O)O)cs3)ccc2F)c1 | 12.7 µM (active) | –

Row | SMILES | Potency | activity change, negative = inhibition
21 | Cc1c2c(=O)n(-c3ccccc3)[nH]c2cc(=O)n1CCN1CCOCC1 | – | 11.6%
22 | Cc1cc(NC(=O)c2cscn2)ccc1C(=O)O | – | -13.7% [at 34.4 µM]
23 | CN(C)Cn1c(O)c(N=NC(=O)c2cccnc2)c2ccccc21 | – | 5.4%
24 | O=C1c2ccccc2-c2nnc(-c3ccccc3Cl)cc21 | – | -13.3%
25 | Cc1ccc(-c2cc3c(nn2)-c2ccccc2C3=O)cc1 | – | -15.1%
26 | COc1cccc2cc(C(=O)Nc3ccc(C)cc3)c(=O)oc12 | – | -25.8% [at 34.4 µM]
27 | COc1ccc(-c2nn(-c3ccccc3)cc2C(=O)Nc2ccccc2OC)cc1 | – | -57.3% [at 34.4 µM]
28 | c1ccc(CCN(Cc2ccccc2)C2CCN(C3CCCCC3)CC2)cc1 | 7.94 µM (active) | –
29 | Cc1ccc(NC(=O)Nc2cc3c(cc2N2CCCCC2)n(C)c(=O)n3C)cc1Cl | 3.55 µM (active) and 798 nM (active) | –
30 | O=C(CSc1nc2ccccc2c(=O)[nH]1)Nc1nc(-c2ccc(Br)cc2)cs1 | – | -14.1%
31 | Cc1ccc(NC(=O)Cc2c(C)nn(C)c2C)cc1F | 10 µM (active) | –
32 | O=C(Nc1ccc(S(=O)(=O)N2CCOCC2)cc1)c1ccc(CN2CCc3ccccc3C2)cc1 | – | 13.7%
33 | O=C(Nc1cccc(Nc2ccccc2)c1)c1ccc(-c2cccc([N+](=O)[O-])c2)o1 | 1.27 µM (active) | –
34 | NS(=O)(=O)c1ccc(Nc2cn[nH]c2-c2cccc(-c3ccccc3)c2)cc1 | – | -25.1%
35 | O=C(Nc1cccc(C(F)(F)F)c1)c1ccccc1NCc1cccc(C(F)(F)F)c1 | – | 2.71%
36 | Fc1cc(Cn2cnc3ccccc32)ccc1Cl | 11.2 µM (active) | –
37 | Fc1cccc(F)c1CNCc1cccnc1-n1cccn1 | 3.98 µM (active) | –
38 | O=C(c1ccc2ccccc2c1)c1no[n+]([O-])c1C(=O)c1ccc2ccccc2c1 | 5.04 µM (active) | –
39 | Cc1oc(-c2ccc(C(F)(F)F)cc2)nc1COc1cccc2cc(NS(=O)(=O)C(F)(F)F)ccc12 | 12.7 µM (active) | –
40 | Cc1c(P(=S)(c2ccccc2)c2ccccc2)[n+]2ccccc2n1C/C=C/c1cccc(Br)c1 | 3.16 µM (active) | –
